From PubChem BioAssay AID624481 (The Scripps Research Institute Molecular Screening Center, 2012)
Unmarked numbers belong to inactive results. Activity calls are given as the source filed them. Rule as the data show it: active = inhibition above about 50%; inactive = the rest.

molecular target: Prolyl endopeptidase-like (Mus musculus) (UniProt Q8C167); assay: purified PREPL inhibitors, PREPL inhibitor project, biochemical, gel-based competitive ABPP, fluorescence, HTS hits (AID 624481); settings: at 20 µM, active compounds read high
Sequence (Q8C167 whole entry, looked up): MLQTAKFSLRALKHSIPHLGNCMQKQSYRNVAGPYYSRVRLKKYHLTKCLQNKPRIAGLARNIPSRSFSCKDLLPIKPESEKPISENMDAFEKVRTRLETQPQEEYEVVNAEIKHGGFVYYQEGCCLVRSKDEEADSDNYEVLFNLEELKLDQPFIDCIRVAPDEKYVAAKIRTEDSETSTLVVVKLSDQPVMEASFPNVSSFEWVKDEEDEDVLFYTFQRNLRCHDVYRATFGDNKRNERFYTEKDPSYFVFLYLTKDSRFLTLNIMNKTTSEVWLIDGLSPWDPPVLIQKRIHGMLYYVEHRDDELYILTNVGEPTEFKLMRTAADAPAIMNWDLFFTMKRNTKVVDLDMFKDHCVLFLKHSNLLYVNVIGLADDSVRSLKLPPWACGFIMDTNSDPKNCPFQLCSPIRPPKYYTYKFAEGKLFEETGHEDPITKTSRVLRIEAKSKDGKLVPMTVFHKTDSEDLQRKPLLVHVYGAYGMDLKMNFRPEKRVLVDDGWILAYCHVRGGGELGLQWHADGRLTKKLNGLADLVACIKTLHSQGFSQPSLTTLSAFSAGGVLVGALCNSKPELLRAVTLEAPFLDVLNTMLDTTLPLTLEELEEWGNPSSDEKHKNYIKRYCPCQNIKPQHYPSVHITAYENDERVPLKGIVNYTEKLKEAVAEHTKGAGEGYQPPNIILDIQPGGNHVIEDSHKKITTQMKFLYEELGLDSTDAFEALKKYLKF

In order of rising inhibition:
1. c1ccc(N2CCN(c3nc(-c4ccccn4)nc4ccccc34)CC2)cc1  -283%
2. CCCCC(CC)C(=O)Nc1cc(C(=O)NCCC)ccc1N1CCC2(CC1)CC(c1ccccc1)=NO2 (configuration not stated)  -141%
3. O=C1c2ccccc2C(=O)c2c1cccc2N1CCN(C/C=C/c2ccccc2)CC1  -116%
4. COc1ccc(NC(=O)Nc2cccc3c2O[C@@H](CN(C)CC2CCCCC2)[C@@H](C)CN([C@H](C)CO)C3=O)cc1  -79%
5. COc1ccc(C(=O)c2coc3ccc(O)c(CN4CCOCC4)c23)cc1  -78%
6. CC(C)[C@H](CN1CCC[C@H]1CN1C(N)=NC[C@@H]1Cc1ccccc1)N1C[C@@H](Cc2ccccc2)N(CCc2ccc(Cl)c(Cl)c2)C1=N  -75%
7. Cc1ccc(C2CC(c3cccc(Cl)c3)n3nc(N)nc3N2)cc1 (configuration not stated)  -71%
8. Oc1ccc(Nc2nc(N3CCCC3)c3ccccc3n2)cc1  -60%
9. Oc1cc(Nc2ccncc2)cc2cccnc12  -59%
10. O=C(CN1CCN(c2ccc(O)cc2)CC1)Nc1cc([N+](=O)[O-])ccc1Cl  -53%
11. O=C(c1cc([N+](=O)[O-])ccc1Cl)N1CCN(c2ccc([N+](=O)[O-])cc2)CC1  -51%
12. COc1ccc(C2CC(c3cccc(C)c3)n3nc(N)nc3N2)cc1 (configuration not stated)  -50%
13. COc1ccc(N2CCN(c3nc4c(c(=O)n(C)c(=O)n4C)n3Cc3ccccc3)CC2)cc1  -47%
14. O=C(C1=C[C@@H](c2ccc(Br)cc2)C[C@@H](OCCCCO)O1)N1CCN(Cc2ccc3c(c2)OCO3)CC1  -47%
15. CCC[C@@H](CN1CCC[C@H]1CN1C(N)=NC[C@H]1C(C)C)N1C[C@@H](Cc2ccccc2)N(CCCC2CCCC2)C1=N  -46%
16. COc1ccc2nc3cc(Cl)ccc3c(Nc3cc(CN4CCCC4)c(O)c(CN4CCCC4)c3)c2n1  -45%
17. C=CC[n+]1c(-c2ccc(Cl)cc2Cl)csc1Nc1ccc(NC(C)=O)cc1  -43%
18. CC(=O)Nc1ccc(C(=O)Cn2c3[n+](c4c(F)c(F)ccc42)CCCCC3)cc1  -42%
19. C#CCOCCOCCOCCNc1nc(N2CCN(C(=O)CCCCCCCCCCNC(=O)Cn3cc(CCCCCN)nn3)CC2)nc(N2CCN(C(=O)CCCCCCCCCCNC(=O)[C@H](CO)n3cc(CCCCCN)nn3)CC2)n1  -38%
20. CN1Cc2c(N3CCOCC3)nc3sc(C(=O)c4ccccc4)c(N)c3c2CC1(C)C  -32%
21. Oc1ccccc1-[n+]1c(-c2ccccc2)cc(-c2ccccc2)cc1-c1ccccc1  -30%
22. CC(C)NC(=O)c1sc(=S)n2c1[nH]c(=O)c1ccc(C(=O)NCCc3ccc(Cl)cc3)cc12  -28%
23. CN(C)c1ccc(C(CNC(=O)COc2ccc(Cl)cc2)N2CCCC2)cc1 (configuration not stated)  -25%
24. C[C@H]1CN([C@@H](C)CO)C(=O)c2cccc(NS(=O)(=O)c3ccc(Cl)cc3)c2O[C@@H]1CN(C)CC1CCCCC1  -24%
25. CC(=NNc1nc2ccccc2[nH]1)c1cc2ccccc2o1  -17%
26. COc1ccc(NC(=O)c2ccc(-c3ccc(-c4noc(C)n4)cc3C)cc2)cc1N1CCN(C)CC1  -16%
27. CC(C)c1ccc(CNc2ccc(N3CCOCC3)cc2)cc1  -12%
28. CC(C)(C)n1cnc2cc(NCc3ccc(Br)cc3)ccc21  -12%
29. Nc1nc(-c2ccccc2)c(N=Nc2ccccc2Cl)s1  -9%
30. COc1cc2nc(Nc3ccc(C)c(C)c3)nc(N)c2cc1OC  0%
31. CCC[C@@H](CN1CCC[C@H]1CN1C(N)=NC[C@@H]1Cc1ccccc1)N1C[C@@H]([C@H](C)CC)N(CCCC2CCCC2)C1=N  9%
32. COc1cc(-c2nnc3sc(Cc4ccc(Cl)cc4)nn23)cc(OC)c1OC  14%
33. Cc1cc2cc(CNC(=O)c3ccc(Br)o3)ccc2n1C  38%

In the case of `CC(C)[C@H](CN1CCC[C@H]1CN1C(N)=NC[C@H]1C(C)C)N1C[C@@H](Cc2ccccc2)N(CCCC2CCCC2)C1=N`, the inhibition is reported as 92% (active).
For `CCN1/C(=C\c2ccc3ccccc3[n+]2CC)Sc2cc(C)ccc21`, the inhibition was 50% (active).
For `CCN1/C(=C/c2ccc3cc(C)ccc3[n+]2CC)Sc2ccccc21`, the inhibition was 98% (active).
`O=S(=O)(c1ccc(-c2csc(=Nc3ccccc3)n2CCCN2CCOCC2)cc1)N1CCOCC1` was tested, and the inhibition was 57% (active).
